Compounds with a hit are over-represented: about 7.7% of the library has one in this group of screens.
FBPA Giardia inh: inhibitors of Giardia lamblia fructose-1,6-bisphosphate aldolase; Potency, µM (series often up to 59.6 µM), inactives show at the top dose activity, negative = inhibition, most hits filed as inhibitors; purified Giardia FBPA; A8B2U2; hit rate 0.71% among 290,000; note: potency is the fitted concentration of half-maximal effect; nearly all actives have a fitted effect of over 55% in size
Target sequence (A8B2U2 whole entry, looked up): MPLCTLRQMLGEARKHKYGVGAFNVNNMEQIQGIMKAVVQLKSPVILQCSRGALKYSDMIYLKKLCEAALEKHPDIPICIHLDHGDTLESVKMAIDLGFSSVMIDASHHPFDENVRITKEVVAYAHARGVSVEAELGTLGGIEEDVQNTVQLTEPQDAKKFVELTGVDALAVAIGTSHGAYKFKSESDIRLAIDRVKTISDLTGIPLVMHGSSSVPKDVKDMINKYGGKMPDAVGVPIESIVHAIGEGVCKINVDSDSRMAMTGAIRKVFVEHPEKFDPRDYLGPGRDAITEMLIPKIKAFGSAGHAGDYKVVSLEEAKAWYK
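Giardia FBPA (40 nM reagent) was preincubated 10 min at RT with compound (up to 57.5 uM final), then substrate plus GAPDH/TPI/NAD/arsenate coupling system with diaphorase/resazurin was added; resorufin fluorescence (525/598 nm) was read after 20 min.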
HCMV inh: inhibitors of human cytomegalovirus; HFF cells, HCMV-luciferase reporter, 72 h; stronger effect = lower value; activity change, negative = inhibition, % at 57.5 µM; hit rate 4.5% among 410,000; in the data active = activity change below about -60%; inconclusive = no clear call, values can overlap the other calls; inactive = above about -39%
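HFF cells seeded 16 h at 37C, treated with compounds, infected with luciferase-reporter HCMV at MOI 1 PFU/cell; luciferase read at 72 h post infection, normalized to buffer-only and Salinomycin controls.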
FMDV antiviral: blocks foot and mouth disease virus | FMDV antiviral cell-based qHTS | Potency, µM (doses to about 57.9 µM), inactives show at the highest dose activity change, negative = inhibition, most hits filed as inhibitors | hit rate 1.2% among 410,000 | AID 1159524; calls by dose curve; tested in HEK293T cells; note: read-out not given here; potency is the fitted concentration of half-maximal effect; nearly all actives have a fitted effect of over 45% in size
Tb PYK inh: inhibitors of Trypanosoma brucei pyruvate kinase. Q57TT1. TbPYK enzyme, Kinase-Glo Plus ATP luminescence, 45 min. Potency, µM (top dose mostly 76.8 µM), without a hit: at the highest dose activity, negative = inhibition, usual class: inhibitors. hit rate 0.12% among 410,000. AID 624173; note: potency is the fitted concentration of half-maximal effect; nearly all actives have a fitted effect of over 50% in size
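Screened from lowest to highest concentration, compounds were pinned into TbPYK/substrate mixtures, and ADP (130 uM final) was added. Plates sat at room temperature for 45 min prior to Kinase-Glo Plus detection by luminescence.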
RE007 growth inh: less growth of the S. pombe RE007 Vpr strain. AID 651644. Potency, µM (titrated, usually from 92.2 µM), for the others: top-dose activity change, negative = less growth, hits mostly inhibitors. S. pombe RE007 Vpr strain, BacTiter-Glo ATP luminescence, 24 h. hit rate 0.21% among 360,000; active = well fitted falling curve with a large enough effect; inconclusive = small, poorly fitted or top-dose-only effect; inactive = no such curve, though single readings can be large or run the other way; note: potency is the fitted concentration of half-maximal effect; nearly all actives have a fitted effect of over 50% in size
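Fission yeast RE007 carrying one integrated HIV-1 vpr copy, seeded at OD 0.01 in PMG+AL medium with 23 nL pinned compound. Grown 24 h at 30 degrees; viability read by BacTiter-Glo luminescence after 5 min.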
Sm TGR inh: S. mansoni TGR enzyme inhibition | Q962Y6 | purified TGR, DTNB reduction, TNB absorbance 405 nm | Potency, µM (highest dose often 114 µM), inactives show at the highest dose activity change, negative = inhibition, usual class: inhibitors | hit rate 3% among 360,000 | AID 485364; note: potency is the fitted concentration of half-maximal effect; nearly all actives have a fitted effect of over 60% in size
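Kinetic colorimetric format: TGR-catalysed, NADPH-driven DTNB reduction monitored via TNB absorbance. Enzyme dispensed at 20 nM; compound exposure 15 min at room temperature before reaction start.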
Numbers without * were called inactive; ? = inconclusive; nt = not tested or not shown; ! = a repeat was not active; [ ] = dose if it differs, or a comment. Unless noted, calls come from the whole dose curve; as a rule, active = well fitted curve in the direction sought with a large enough effect; inconclusive = small, poorly fitted or top-dose-only effect, or another doubt; inactive = no such curve, though single readings can be large; an effect the other way counts as inactive or inconclusive. % is set by controls: 0 for no effect and ±100 for the full control effect.

SMILES	FBPA Giardia inh	HCMV inh	FMDV antiviral	Tb PYK inh	RE007 growth inh	Sm TGR inh
c1csc(CNc2ccc3c(c2)OCCO3)c1	?	-86*	?	-19%	-14%	31%
COc1ccc(CCNC(=O)CCc2cn(Cc3ccccc3Cl)c3ccccc23)c(OC)c1	nt	-30	-3%	5%	nt	10%
COc1c(Cl)c(=O)oc2ccc(Cl)cc12	nt	1	-1%	8%	9%	nt
COc1ccc(C(=O)/C=C/C(=O)N(CC(=O)NC2CCCCC2)Cc2cccs2)c(O)c1	-3%	-100*	6.3µM*	?	-1%	1.6µM*
Cc1ccc(Nc2nnc(-c3ccc(C)c(S(=O)(=O)N4CCOCC4)c3)c3ccccc23)c(C)c1	nt	-66*	-19%	-8%	nt	2%
CCNC(=O)CSc1nnc(CN2CCCCCC2=O)n1-c1ccccn1	2%	11	-2%	-4%	9%	-9%
Cc1ccc2[nH]cc(CCNC(=O)c3ccco3)c2c1	1%	40	0%	-5%	4%	-10%
CC1CCN(c2cc(N(C)CCO)c([N+](=O)[O-])c3nonc23)CC1	-8%	-40	12%	0%	1%	45µM*
COC(=O)[C@H](CC(C)C)N(Cc1ccccc1)S(=O)(=O)N(Cc1ccc(OC)cc1)[C@@H](CC(C)C)C(=O)OC	nt	-66*	?	2%	0%	nt
S=C(NCC1CCCO1)Nc1ccc(Nc2ccccc2)cc1 (centres undefined)	0%	-69*	-23%	1%	-2%	nt
Cc1nc(N2CCCCC2)sc1C(=O)c1ccc(SCCO)c([N+](=O)[O-])c1	0%	?	32µM*	-27%	-15%	2%
CC(C)Oc1ccc(CNC(=O)c2cnc3sc(N4CCCCC4)nn3c2=O)cc1	nt	14	-21%	0%	nt	10%
CC(C)C1NC2(C(=O)c3ccccc3C2=O)C2C(=O)N(c3ccc(F)cc3)C(=O)C12 (centres undefined)	-2%	63	-13%	-2%	0%	2µM*
COc1ccc(C)cc1NC(=O)CSc1nnc(-c2ccccn2)n1Cc1ccco1	-3%	33	-23%	-1%	3%	10%
CC1CCCN(c2sc(S(C)(=O)=O)nc2S(=O)(=O)c2ccc(Cl)cc2)C1 (centres undefined)	nt	-30	9%	-3%	10%	-21%
CCOC(=O)C1(Cc2ccc(Cl)cc2)CCN(C(=O)c2sc(C)nc2C)CC1	4%	-76*	32µM*	-6%	5%	0%
CC(C)(C)NS(=O)(=O)c1ccc2nc(NC(=O)c3cccnc3)sc2c1	nt	29	66%	-8%	nt	2%
O=C(COCc1cc(-c2cccs2)on1)NCc1cccc(Cl)c1	nt	6	-16%	2%	nt	-3%
Cc1ccc(C)c(N(CC(=O)NC2CCCC2)C(=O)c2oc(C(C)(C)C)cc2C)c1	12%	-67*	nt	3%	2%	0%
CC1(Cc2ccc(C(F)(F)F)o2)C(=O)Nc2cc(-c3ccc(F)cc3F)ccc21 (centres undefined)	nt	-100*	?	-10%	-25%	nt
Cc1cc(C)cc(N2CC(c3nc(-c4ccccc4C)no3)CC2=O)c1 (centres undefined)	nt	3	-13%	5%	nt	3%
COc1ccccc1NC(=O)C1=C(C)Nc2nc(SCC(=O)c3ccc(C)cc3)nn2C1c1ccc(F)cc1 (centres undefined)	nt	8	-11%	-3%	nt	4%
COc1ccc(CNC(=O)CN2N=C(c3ccc(Cl)cc3)CCC2=O)cc1	nt	-19	-7%	2%	nt	0%
C/C(=N\NC(=S)NCc1ccccc1)c1ccc(Br)cc1	0%	378	-1%	3%	-19%	10%
CS(=O)(=O)Nc1ccc(-c2cncc3nccn23)cc1	nt	-10	-17%	-6%	2%	nt
SMILES	FBPA Giardia inh	HCMV inh	FMDV antiviral	Tb PYK inh	RE007 growth inh	Sm TGR inh
CCn1c(=O)c2sccc2n2c(CCCC(=O)Nc3ccc(Oc4ccccc4)cc3)nnc12	nt	-6	-19%	-9%	nt	7%
COc1ccc(NC(=O)N(C)C[C@H]2OCc3cnnn3CCCC(=O)N([C@H](C)CO)C[C@@H]2C)c(OC)c1	nt	14	nt	nt	nt	nt
CCn1cc2nc(SCc3cc(C)ccc3C)n(Cc3ccc(C)cc3)c(=O)c2n1	nt	18	-29%	-12%	nt	8%
CC(/C=C/c1ccco1)=N/NC(=O)Cc1cccs1	-1%	-21	41%	-8%	-24%	25µM*
Cc1ccc(COc2ccc(Br)cc2/C=N/O)cc1	3%	33	-5%	-3%	32µM*	-15%
COc1ccc(CNc2ncnc3cc(Cl)ccc23)cc1OC	6%	-70*	?	6%	2%	1%
NC1=C(Br)C(=O)c2ccccc2C1=O	?	-86*	-19%	-6%	11µM*	?
COC(=O)C/C=C\[C@H](C)[C@@H](OC)c1ccccc1Br	-1%[12.9 µM]	nt	nt	nt	nt	nt
O=C(NCCc1ccc(Cl)cc1)C(=O)NCC(c1ccco1)S(=O)(=O)c1ccccc1 (centres undefined)	nt	38	-6%	2%	nt	?
COc1ccc(C(=O)NC(=S)Nc2cccnc2)cc1[N+](=O)[O-]	-15%	9	-2%	-8%	41%	16µM*
COc1ccc(OC)c(CNc2ncnc3onc(C)c23)c1	nt	-13	-10%	3%	nt	-7%
CN1/C(=C\C=N\NC(=O)c2ccc(O)cc2)C(C)(C)c2ccccc21	-3%	-90*	28µM*	-1%	-13%	2%
Clc1ccc(-c2nnc(NCCN3CCCC3)c3ccccc23)cc1	-22%	-23	0.89µM*	-8%	-6%	-16%
COc1ccc(NC(=O)Cn2nnnc2-c2ccccc2F)c(C)c1	nt	-19	5%	2%	nt	1%
COc1cccc(NC(=S)NCc2cccnc2)c1	-1%	-10	37%	-11%	-8%	45µM*
Cc1ccc(Cl)cc1N1CCN(C(=O)C2CCN(S(=O)(=O)c3c(C)nn(C)c3C)CC2)CC1	2%	-37	32µM*	-24%	-14%	-9%
COC(=O)C(CC(=O)c1ccc(Br)cc1)n1nc(C)cc1C (centres undefined)	2%	15	-9%	?	28µM*	3.5µM*
O=C1CN(C(=O)c2ccccc2C(F)(F)F)C(c2ccccc2)c2cc(F)ccc2N1 (centres undefined)	nt	-6	-2%	-3%	nt	1%
O=C(Nc1ccc(N2CCN(C(=O)c3ccc(Cl)cc3)CC2)cc1)c1ccc([N+](=O)[O-])o1	0%	-96*	?	-16%	4%	-27%
C=CCn1c(C(C)C)nc2ccccc21	-15%	-33	-9%	5%	0%	0%
O=C(NC1CCCC1)C(c1ccccc1)N(C(=O)c1ccco1)C1CCCC1 (centres undefined)	5%	-78*	nt	-9%	-10%	-13%
